The source of these data is PubChem BioAssay (NCI).

The structures appear in SMILES notation. The panel holds about 83,000 compounds, 20% with a hit somewhere; the sample as a whole holds those more often.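 Interpretation: 100, growth as untreated; towards 0, rising growth inhibition; 0, no net growth; 0 to -100, cell death. Compounds scoring below 10 were considered active.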 Unmarked numbers belong to inactive results. The source made the active and inactive calls.

Test systems include HCT-15 colon; HT29 colon; SNB-75 CNS; SNB-19 CNS; U251 CNS; PC-3 prostate; SK-MEL-5 melanoma; UACC-62 melanoma; LOX IMVI melanoma; SK-MEL-28 melanoma; SK-MEL-2 melanoma; EKVX NSCLC; SN12C renal; UO-31 renal; TK-10 renal; ACHN renal; CAKI-1 renal; A498 renal; CCRF-CEM leukemia; MOLT-4 leukemia.
Common to all, as to assay: NCI-60 one-dose screen, 48 h (100 = growth as untreated, 0 = no growth, -100 = all killed)
What all share (conditions): 10 µM unless noted

For the compound `Cc1cc(C)c2c(=O)[nH]c(SCC(=O)Nc3cccc(S(=O)(=O)N(C)C)c3)nc2n1`, the growth was 119% in the test with HCT-15 colon; 104% in the test with HT29 colon; 90.7% in the test on SNB-75 CNS; 95.9% in the test on SNB-19 CNS; 108% in the test on U251 CNS; 95.4% with PC-3 prostate. For the same compound, the growth in the test on SK-MEL-5 melanoma is 113%; with UACC-62 melanoma it was 98.3%; in the test on LOX IMVI melanoma it was 101%; in the test with SK-MEL-28 melanoma it was 126%; in the test on SK-MEL-2 melanoma, 96.5%; in the test on EKVX NSCLC, 93.3%. Also, the growth is 109% in the test on SN12C renal; 94.6% in the test on UO-31 renal; 98.4% with TK-10 renal; 108% in the test with ACHN renal; 107% in the test on CAKI-1 renal; 104% in the test on A498 renal. Further, the figures for the growth in the test with CCRF-CEM leukemia and with MOLT-4 leukemia were 89.1% and 96.1%, respectively.
Turning to `CCCn1c(=S)sc2c(Cl)nc(C)nc21`, the growth in the test on HCT-15 colon is 12.7%; with HT29 colon, 84%; in the test on SNB-75 CNS it was 8.62% (active); with SNB-19 CNS, 93.5%; in the test with U251 CNS, 79%; in the test on PC-3 prostate, 100%. Further, the growth was 108% in the test on SK-MEL-5 melanoma; 54.7% with UACC-62 melanoma; -78.5% (active) in the test on LOX IMVI melanoma; 102% in the test with SK-MEL-28 melanoma; 1.85% (active) in the test with SK-MEL-2 melanoma; 106% in the test with EKVX NSCLC. Also, the growth with SN12C renal is 113%; in the test on UO-31 renal, 103%; in the test on TK-10 renal, 137%; in the test on ACHN renal, 83.1%; with CAKI-1 renal, 63.8%; in the test on A498 renal, 98.5%. In addition, the growth with CCRF-CEM leukemia was 72%; in the test with MOLT-4 leukemia, 116%.
For `CC(C)(C)OC(=O)N1C/C(=C\c2cccs2)C(=O)/C(=C/c2cccs2)C1`, the growth in the test with HCT-15 colon is 85.1%; in the test with HT29 colon it was 86.4%; in the test on SNB-75 CNS it was 78.9%; in the test on SNB-19 CNS it was 94.5%; in the test with U251 CNS, 83.7%; in the test with PC-3 prostate, 74.7%. Moreover, the growth was 87.9% in the test on SK-MEL-5 melanoma; 66.7% in the test with UACC-62 melanoma; 90.9% with LOX IMVI melanoma; 106% in the test on SK-MEL-28 melanoma; 95.6% in the test with SK-MEL-2 melanoma; 99.5% in the test with EKVX NSCLC. The growth with SN12C renal is 93.6%; in the test with UO-31 renal, 71.4%; in the test on TK-10 renal, 110%; in the test on ACHN renal it was 97.2%; with CAKI-1 renal it was 67.2%; with A498 renal, 81.9%. Further, the growth was 51.7% with CCRF-CEM leukemia and 69.4% in the test on MOLT-4 leukemia.
For the compound `COc1ccc(/C=C(\C#N)c2ccc([N+](=O)[O-])cc2)c2ccccc12`, the growth with HCT-15 colon was 75.7%; in the test with HT29 colon, 76.8%; with SNB-75 CNS it was -16% (active); in the test with SNB-19 CNS, 24.3%; in the test with U251 CNS it was 27%; with PC-3 prostate, 62.5%. The growth in the test with SK-MEL-5 melanoma was 74.9%; in the test on UACC-62 melanoma it was 37.1%; in the test on LOX IMVI melanoma, 70.2%; in the test with SK-MEL-28 melanoma, 59.2%; in the test on SK-MEL-2 melanoma, 59.8%; with EKVX NSCLC, 52.9%. Further, the growth in the test with SN12C renal was 41.4%; in the test with UO-31 renal, 66.5%; in the test on TK-10 renal, 88.1%; with ACHN renal, 37.9%; with CAKI-1 renal it was 64.3%; with A498 renal it was 60%. The growth was 83% in the test with CCRF-CEM leukemia and 88.3% in the test on MOLT-4 leukemia.
For `CCC#CC[C@H]1C/C=C2/C(=O)C=C[C@@H]2C/C=C\CCCC(=O)O1`, the growth in the test with HCT-15 colon was -6.01% (active); in the test with HT29 colon, -15.8% (active); in the test with SNB-75 CNS it was 38.7%; in the test with SNB-19 CNS, 37.3%; with U251 CNS, -11.2% (active); with PC-3 prostate it was -19.7% (active). Further, the growth was -85.6% (active) with SK-MEL-5 melanoma; -17.6% (active) in the test with UACC-62 melanoma; -55.8% (active) in the test with LOX IMVI melanoma; 1.63% (active) in the test with SK-MEL-28 melanoma; 8.9% (active) in the test with SK-MEL-2 melanoma; 23.7% in the test with EKVX NSCLC. Also, the growth in the test on SN12C renal was 0.755% (active); in the test with UO-31 renal it was -82.7% (active); in the test with TK-10 renal, -1.68% (active); with ACHN renal it was -86.8% (active); in the test with CAKI-1 renal, 18.2%; in the test on A498 renal, 46.5%. Moreover, the growth was 9.12% (active) in the test with CCRF-CEM leukemia and 7.42% (active) in the test on MOLT-4 leukemia.
Turning to `COC(=O)CCCCCN=Cc1c(O)c(O)c(C(C)C)c2cc(C)c(-c3c(C)cc4c(C(C)C)c(O)c(O)c(C=NCCCCCC(=O)OC)c4c3O)c(O)c12`, the growth was 17.2% in the test with HCT-15 colon; 4.21% (active) in the test on HT29 colon; 46.9% in the test on SNB-75 CNS; 20.6% in the test with SNB-19 CNS; 3.85% (active) with U251 CNS; 14% with PC-3 prostate. Also, the growth was 32.3% in the test with SK-MEL-5 melanoma; 25% in the test with UACC-62 melanoma; 13.7% in the test with LOX IMVI melanoma; 33% in the test with SK-MEL-28 melanoma; 10.4% with SK-MEL-2 melanoma; 21.7% in the test with EKVX NSCLC. Further, the growth was 19.8% with SN12C renal; 19.5% with UO-31 renal; 3.95% (active) in the test with TK-10 renal; 15.5% with ACHN renal; 55.6% with CAKI-1 renal; 35.1% in the test with A498 renal. The growth with CCRF-CEM leukemia is 18.1%; in the test on MOLT-4 leukemia, 13.6%.
Take `O=S(=O)(NCCCNc1cc(-c2cn(-c3ccccc3)nc2-c2cccc(O)c2)ccn1)c1cccc(F)c1`: the growth in the test on HCT-15 colon was 9.95% (active); in the test with HT29 colon, 8.11% (active); in the test with SNB-75 CNS, 49.5%; with SNB-19 CNS, 81.6%; with U251 CNS it was 40.1%; in the test with PC-3 prostate, 15.5%. For the same compound, the growth in the test with SK-MEL-5 melanoma is 20%; in the test on UACC-62 melanoma, 50.5%; in the test on LOX IMVI melanoma it was 13.7%; in the test with SK-MEL-28 melanoma it was 44.3%; with SK-MEL-2 melanoma, 66.3%; in the test on EKVX NSCLC, 39%. Besides, the growth in the test with SN12C renal was 65.9%; in the test on UO-31 renal it was 35.6%; with TK-10 renal, 58.9%; with ACHN renal it was 43.7%; in the test with CAKI-1 renal it was 41%; with A498 renal, 46.6%. The values for the growth in the test with CCRF-CEM leukemia and in the test on MOLT-4 leukemia were 36.3% and 31%, respectively.
Take `COc1cc(C(=O)N2CCN(C(=O)c3ccco3)CC2)c(N)cc1OCc1ccccc1`: the growth in the test on HCT-15 colon is 101%; with HT29 colon, 107%; with SNB-75 CNS it was 96.8%; in the test with SNB-19 CNS, 103%; with U251 CNS, 99.1%; with PC-3 prostate it was 98.5%. Besides, the growth in the test on SK-MEL-5 melanoma is 94.9%; in the test with UACC-62 melanoma, 93.8%; in the test with LOX IMVI melanoma, 92.4%; in the test on SK-MEL-28 melanoma, 114%; in the test on SK-MEL-2 melanoma, 77.6%; in the test on EKVX NSCLC, 94.6%. For the same compound, the growth is 101% with SN12C renal; 41.9% in the test with UO-31 renal; 107% with TK-10 renal; 99.6% in the test on ACHN renal; 105% in the test on CAKI-1 renal; 105% in the test with A498 renal. Also, the growth was 86.4% with CCRF-CEM leukemia and 95.4% with MOLT-4 leukemia.
